In the supplement of paper PMC11732987, “Enantioselective OTUD7B fragment discovery through chemoproteomics screening and high-throughput optimisation” (Communications Chemistry, 2025):

What was measured:
Experiment in all cases: log2 ratio of Biotin-Ahx-Ub-VS probe labelling (fragment/DMSO); higher = less target engagement (more negative = stronger competition), active = hit call of the paper (q ≤ 0.05, log2 ratio ≤ -1)
Conditions in all cases: compound concentration: 200 uM; treatment time: 3 h
[1] = target: USP34 (UniProt Q70CQ2)
Method in brief: (§1)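 Labelled DUBs were enriched with NeutrAvidin, digested with LysC and trypsin, and run by diaPASEF LC-MS/MS. The labelling used Biotin-Ahx-Ub-VS at 0.5 µM final for 1 h on HEK293T lysate (495 µg per sample) previously treated in triplicate with fragment at 200 µM or vehicle for 3 h. Values are average log2 fragment/vehicle ratios by unpaired t-test on global-median-normalised Spectronaut quantities of proteins with ≥2 unique peptides.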

[2] = target: T1, USP36 (UniProt Q9P275)
T1 sequence (whole entry): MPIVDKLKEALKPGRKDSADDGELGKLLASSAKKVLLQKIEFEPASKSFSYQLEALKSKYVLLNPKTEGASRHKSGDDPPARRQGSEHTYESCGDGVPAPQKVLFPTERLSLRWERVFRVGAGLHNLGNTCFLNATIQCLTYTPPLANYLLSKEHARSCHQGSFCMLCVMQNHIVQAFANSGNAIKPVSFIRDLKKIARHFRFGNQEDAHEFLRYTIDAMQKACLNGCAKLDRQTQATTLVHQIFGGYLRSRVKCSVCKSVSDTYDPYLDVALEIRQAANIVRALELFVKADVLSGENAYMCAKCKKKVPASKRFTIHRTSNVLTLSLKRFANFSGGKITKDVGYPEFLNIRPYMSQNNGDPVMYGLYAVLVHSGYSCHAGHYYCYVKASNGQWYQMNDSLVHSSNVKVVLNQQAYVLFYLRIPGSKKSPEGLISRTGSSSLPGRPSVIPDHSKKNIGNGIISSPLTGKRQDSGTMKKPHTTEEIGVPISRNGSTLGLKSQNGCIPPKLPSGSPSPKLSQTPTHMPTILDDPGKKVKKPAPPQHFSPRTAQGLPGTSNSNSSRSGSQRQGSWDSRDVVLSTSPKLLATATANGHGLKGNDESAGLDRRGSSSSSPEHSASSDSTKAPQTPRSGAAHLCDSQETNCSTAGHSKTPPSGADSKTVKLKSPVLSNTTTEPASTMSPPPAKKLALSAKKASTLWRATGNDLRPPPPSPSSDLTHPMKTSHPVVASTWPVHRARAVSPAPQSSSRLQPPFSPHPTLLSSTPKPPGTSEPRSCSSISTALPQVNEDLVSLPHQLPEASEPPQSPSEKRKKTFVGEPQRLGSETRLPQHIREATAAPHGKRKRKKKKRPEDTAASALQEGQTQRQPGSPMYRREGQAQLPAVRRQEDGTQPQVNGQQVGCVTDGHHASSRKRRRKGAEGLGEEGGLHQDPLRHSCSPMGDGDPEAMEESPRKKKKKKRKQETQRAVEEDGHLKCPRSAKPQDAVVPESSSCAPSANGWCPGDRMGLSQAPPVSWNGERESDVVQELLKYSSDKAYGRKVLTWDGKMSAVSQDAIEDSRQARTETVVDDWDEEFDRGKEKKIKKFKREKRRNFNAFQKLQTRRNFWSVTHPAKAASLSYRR
Method in brief: as §1

[3] = target: T2, USP38 (UniProt Q8NB14)
T2 sequence (whole entry): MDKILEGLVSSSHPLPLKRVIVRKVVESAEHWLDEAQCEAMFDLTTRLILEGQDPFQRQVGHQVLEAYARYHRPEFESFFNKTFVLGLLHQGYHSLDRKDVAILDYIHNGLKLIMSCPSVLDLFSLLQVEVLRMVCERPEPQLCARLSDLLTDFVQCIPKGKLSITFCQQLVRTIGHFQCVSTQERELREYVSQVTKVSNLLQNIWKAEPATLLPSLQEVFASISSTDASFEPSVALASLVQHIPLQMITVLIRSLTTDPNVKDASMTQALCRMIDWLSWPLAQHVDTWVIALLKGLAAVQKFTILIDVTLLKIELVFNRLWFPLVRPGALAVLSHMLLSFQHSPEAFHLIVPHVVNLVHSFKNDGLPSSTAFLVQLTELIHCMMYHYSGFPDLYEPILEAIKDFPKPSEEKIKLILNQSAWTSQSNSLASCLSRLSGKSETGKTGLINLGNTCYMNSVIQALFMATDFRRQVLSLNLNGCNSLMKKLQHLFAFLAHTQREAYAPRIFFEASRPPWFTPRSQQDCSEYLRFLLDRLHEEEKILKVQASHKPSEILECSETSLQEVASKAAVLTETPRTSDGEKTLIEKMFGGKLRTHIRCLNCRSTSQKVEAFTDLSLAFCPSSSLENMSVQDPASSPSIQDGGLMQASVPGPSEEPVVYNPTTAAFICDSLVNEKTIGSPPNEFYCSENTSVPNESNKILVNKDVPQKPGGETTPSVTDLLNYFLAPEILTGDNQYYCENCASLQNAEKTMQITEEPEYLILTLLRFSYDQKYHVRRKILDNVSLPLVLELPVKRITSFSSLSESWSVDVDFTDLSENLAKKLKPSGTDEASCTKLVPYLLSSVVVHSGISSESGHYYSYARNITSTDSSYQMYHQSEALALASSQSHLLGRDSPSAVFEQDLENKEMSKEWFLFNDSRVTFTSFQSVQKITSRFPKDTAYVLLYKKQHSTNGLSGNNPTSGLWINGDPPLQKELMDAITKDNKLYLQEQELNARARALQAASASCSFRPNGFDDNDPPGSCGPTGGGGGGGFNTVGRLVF
Method in brief: as §1

[4] = target: T3, USP39 (UniProt Q53GS9)
T3 sequence (whole entry): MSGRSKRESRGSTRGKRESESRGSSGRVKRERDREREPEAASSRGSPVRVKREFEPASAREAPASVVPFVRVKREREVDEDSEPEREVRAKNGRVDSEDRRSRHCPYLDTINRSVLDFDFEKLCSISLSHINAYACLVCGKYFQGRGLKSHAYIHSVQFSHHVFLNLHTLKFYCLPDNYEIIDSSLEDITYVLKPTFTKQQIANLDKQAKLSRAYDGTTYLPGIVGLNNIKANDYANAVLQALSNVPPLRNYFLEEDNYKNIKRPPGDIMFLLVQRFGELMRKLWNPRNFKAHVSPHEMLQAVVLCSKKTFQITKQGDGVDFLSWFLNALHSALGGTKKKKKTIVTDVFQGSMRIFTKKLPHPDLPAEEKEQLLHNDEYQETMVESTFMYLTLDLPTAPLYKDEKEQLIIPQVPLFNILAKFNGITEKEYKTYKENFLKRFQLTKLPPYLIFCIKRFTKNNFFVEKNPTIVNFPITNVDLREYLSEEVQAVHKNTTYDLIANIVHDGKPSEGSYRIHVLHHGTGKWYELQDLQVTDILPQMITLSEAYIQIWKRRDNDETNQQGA
Method in brief: as §1

[5] = target: T4, USP4 (UniProt Q13107)
T4 sequence (whole entry): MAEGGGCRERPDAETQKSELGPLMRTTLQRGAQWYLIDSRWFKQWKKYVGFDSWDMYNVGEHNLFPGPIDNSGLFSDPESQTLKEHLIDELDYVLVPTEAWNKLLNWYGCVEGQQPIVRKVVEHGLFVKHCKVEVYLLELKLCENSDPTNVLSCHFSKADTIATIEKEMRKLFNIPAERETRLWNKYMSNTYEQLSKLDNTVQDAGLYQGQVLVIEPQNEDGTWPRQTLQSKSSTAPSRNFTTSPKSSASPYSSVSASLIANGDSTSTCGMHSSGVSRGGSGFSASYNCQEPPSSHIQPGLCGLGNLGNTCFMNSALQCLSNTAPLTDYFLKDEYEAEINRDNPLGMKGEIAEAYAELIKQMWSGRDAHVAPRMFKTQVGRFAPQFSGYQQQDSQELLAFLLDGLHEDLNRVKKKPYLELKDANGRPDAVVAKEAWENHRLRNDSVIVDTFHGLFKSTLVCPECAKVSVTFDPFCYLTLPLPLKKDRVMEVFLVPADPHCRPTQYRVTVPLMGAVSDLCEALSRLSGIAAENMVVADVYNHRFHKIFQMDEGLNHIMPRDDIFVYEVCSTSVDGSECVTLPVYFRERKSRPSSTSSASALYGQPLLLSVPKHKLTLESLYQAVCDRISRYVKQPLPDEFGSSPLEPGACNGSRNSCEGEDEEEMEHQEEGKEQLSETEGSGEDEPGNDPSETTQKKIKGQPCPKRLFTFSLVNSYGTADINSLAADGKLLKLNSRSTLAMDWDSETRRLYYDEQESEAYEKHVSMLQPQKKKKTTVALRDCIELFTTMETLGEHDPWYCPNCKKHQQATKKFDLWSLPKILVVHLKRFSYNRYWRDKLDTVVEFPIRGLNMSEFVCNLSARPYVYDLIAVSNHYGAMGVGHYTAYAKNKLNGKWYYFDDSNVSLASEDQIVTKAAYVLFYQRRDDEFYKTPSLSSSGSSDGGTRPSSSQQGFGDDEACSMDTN
Method in brief: as §1

Measured: log2 ratio of Biotin-Ahx-Ub-VS probe labelling

USP34, sequence (Q70CQ2 whole entry, the tested form may be a part): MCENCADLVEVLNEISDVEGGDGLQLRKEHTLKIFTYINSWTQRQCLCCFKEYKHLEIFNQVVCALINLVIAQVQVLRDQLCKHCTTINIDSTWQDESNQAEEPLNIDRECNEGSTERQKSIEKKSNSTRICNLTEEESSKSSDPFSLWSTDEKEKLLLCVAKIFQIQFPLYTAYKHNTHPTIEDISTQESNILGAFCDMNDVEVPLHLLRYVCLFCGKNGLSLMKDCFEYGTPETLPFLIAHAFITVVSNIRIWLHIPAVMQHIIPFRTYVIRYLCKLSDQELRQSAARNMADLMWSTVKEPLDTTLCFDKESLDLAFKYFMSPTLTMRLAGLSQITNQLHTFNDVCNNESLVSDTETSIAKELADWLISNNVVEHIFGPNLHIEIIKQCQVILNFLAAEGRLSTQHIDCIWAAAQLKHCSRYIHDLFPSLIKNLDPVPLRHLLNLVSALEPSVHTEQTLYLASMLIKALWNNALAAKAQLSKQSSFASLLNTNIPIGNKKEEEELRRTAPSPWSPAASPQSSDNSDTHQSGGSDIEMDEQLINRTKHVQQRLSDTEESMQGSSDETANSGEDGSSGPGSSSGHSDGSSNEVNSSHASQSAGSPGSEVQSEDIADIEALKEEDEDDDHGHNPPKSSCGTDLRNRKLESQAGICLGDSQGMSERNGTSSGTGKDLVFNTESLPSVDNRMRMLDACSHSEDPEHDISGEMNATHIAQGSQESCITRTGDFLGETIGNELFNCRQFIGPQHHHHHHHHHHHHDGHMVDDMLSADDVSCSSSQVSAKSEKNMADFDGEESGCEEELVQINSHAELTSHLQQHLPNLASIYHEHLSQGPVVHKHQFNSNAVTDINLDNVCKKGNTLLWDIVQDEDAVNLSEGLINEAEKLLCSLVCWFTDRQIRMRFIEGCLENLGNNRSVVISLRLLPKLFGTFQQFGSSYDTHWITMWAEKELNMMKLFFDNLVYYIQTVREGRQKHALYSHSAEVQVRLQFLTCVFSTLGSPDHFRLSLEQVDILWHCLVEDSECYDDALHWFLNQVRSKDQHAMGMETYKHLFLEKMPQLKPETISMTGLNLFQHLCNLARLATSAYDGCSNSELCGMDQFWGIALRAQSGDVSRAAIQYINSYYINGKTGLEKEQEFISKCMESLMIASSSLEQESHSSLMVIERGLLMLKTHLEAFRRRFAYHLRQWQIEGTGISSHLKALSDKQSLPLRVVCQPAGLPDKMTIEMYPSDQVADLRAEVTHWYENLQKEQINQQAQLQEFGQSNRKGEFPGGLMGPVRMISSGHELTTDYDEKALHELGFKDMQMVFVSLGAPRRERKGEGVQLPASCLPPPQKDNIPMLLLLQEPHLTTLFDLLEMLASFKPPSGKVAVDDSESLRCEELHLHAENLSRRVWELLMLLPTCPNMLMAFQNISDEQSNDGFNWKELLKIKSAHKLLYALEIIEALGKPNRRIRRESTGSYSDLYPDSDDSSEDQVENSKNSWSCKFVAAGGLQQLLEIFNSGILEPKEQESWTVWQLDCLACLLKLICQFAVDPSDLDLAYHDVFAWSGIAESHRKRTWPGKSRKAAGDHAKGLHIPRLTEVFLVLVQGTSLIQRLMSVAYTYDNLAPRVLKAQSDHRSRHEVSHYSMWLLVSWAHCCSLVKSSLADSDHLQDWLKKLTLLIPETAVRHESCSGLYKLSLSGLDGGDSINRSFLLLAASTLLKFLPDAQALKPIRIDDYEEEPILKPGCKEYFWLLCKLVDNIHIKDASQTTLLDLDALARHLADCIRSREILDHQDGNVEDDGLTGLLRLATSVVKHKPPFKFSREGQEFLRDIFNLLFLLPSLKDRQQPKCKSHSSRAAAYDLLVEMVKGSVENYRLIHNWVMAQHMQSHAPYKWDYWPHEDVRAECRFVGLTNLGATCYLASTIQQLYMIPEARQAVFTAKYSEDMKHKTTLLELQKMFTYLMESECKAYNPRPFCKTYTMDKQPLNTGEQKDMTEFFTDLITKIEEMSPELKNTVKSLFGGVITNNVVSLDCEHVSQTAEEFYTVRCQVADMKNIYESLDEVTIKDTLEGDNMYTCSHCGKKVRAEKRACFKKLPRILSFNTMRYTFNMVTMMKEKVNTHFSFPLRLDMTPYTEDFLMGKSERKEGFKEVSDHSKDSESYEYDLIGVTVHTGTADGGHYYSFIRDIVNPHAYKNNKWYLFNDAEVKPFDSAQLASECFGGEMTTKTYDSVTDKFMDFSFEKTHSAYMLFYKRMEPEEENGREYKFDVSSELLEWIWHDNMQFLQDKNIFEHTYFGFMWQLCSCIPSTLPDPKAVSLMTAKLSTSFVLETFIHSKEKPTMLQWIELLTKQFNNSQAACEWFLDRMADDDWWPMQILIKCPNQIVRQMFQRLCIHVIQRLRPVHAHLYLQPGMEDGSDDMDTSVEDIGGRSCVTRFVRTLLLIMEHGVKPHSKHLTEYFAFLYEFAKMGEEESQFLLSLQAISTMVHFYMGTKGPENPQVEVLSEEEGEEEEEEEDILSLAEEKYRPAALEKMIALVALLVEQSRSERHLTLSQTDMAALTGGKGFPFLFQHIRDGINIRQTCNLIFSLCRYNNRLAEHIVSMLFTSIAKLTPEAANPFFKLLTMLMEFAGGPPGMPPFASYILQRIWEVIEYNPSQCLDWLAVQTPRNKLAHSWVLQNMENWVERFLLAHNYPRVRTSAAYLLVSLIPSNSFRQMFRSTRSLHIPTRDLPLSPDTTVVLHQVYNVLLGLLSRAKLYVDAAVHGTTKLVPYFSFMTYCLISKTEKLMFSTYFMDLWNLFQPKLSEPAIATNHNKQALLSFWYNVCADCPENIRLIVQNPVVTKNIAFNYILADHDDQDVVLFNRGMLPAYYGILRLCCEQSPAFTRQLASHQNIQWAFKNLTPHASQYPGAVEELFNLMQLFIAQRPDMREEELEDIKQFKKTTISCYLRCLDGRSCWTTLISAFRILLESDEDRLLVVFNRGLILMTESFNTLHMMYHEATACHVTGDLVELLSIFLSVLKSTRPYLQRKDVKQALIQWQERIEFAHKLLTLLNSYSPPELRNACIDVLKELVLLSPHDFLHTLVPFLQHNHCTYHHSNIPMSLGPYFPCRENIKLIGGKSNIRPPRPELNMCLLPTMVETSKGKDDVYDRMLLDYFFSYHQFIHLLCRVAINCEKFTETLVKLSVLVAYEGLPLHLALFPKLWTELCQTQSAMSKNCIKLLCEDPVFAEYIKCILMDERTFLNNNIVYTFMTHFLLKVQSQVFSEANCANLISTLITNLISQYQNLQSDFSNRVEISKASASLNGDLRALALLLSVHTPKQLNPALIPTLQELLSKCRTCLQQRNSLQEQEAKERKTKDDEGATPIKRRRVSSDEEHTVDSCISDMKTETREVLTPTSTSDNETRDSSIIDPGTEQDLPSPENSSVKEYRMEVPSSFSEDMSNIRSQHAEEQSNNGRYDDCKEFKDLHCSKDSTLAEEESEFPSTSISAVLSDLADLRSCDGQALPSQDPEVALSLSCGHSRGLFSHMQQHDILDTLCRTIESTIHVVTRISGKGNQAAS

Cc1cnc2[nH]cc(CCNC(=O)CCl)c2c1
inactive: [1] -0.162 | [2] -0.31 | [3] 0.0877 | [4] 0.144 | [5] -0.338
